The values below come from PubChem BioAssay (NCI).

About 83,000 compounds went through this panel and 20% of them were active in at least one assay; those are over-represented in the sample as a whole.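 Assay: single dose, 48 h. Readout: percent growth (0 = no net growth; negative = cell death). Active: <10.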 Values without a mark were called inactive. Calls of active or inactive are those of the source.

Common to all, as to assay: NCI-60 one-dose screen, 48 h (100 = growth as untreated, 0 = no growth, -100 = all killed)
What all share (conditions): 10 µM unless noted

In assay [1] the test system is NCI-H23 lung.
Assay [2] deals with NCI-H226 lung.
For assay [3], the system named is NCI-H322M lung.
Assay [4] relates to HOP-62 NSCLC.
The test system of assay [5] is NCI-H460 lung.
Assay [6] has as its system HOP-92 NSCLC.
In assay [7] the test system is NCI-H522 lung.
In assay [8] the test system is A549/ATCC NSCLC.
Assay [9] has as its system 786-0 renal.
The test system of assay [10] is COLO 205 colon.
In assay [11] the test system is DU-145 prostate.
Assay [12] deals with K-562 leukemia.
In assay [13] the test system is MALME-3M melanoma.
Assay [14] relates to MDA-MB-231 breast.
In assay [15] the test system is RXF 393 renal.
The subject of assay [16] is SF-268 CNS.
The test system of assay [17] is SF-295 CNS.
Assay [18] relates to SF-539 CNS.
In assay [19] the test system is UACC-257 melanoma.
Assay [20] deals with M14 melanoma.

Turning to `C=C(C)[C@@H]1CC[C@]2(C(=O)N3CCN(CC)CC3)CC[C@]3(C)[C@H](CC[C@@H]4[C@@](C)(CCC(=O)N5CCN(CC)CC5)[C@H](C(=C)C)CC[C@]43C)[C@@H]12`, the growth was 74.4% in [1]; 79.6% in assay [2]; 89% in assay [3]; 88.7% in assay [4]; 25.1% in [5]; 52.2% in [6]. The growth in assay [7] is 77.9%; in assay [8], 57.4%; in assay [9], 0.392% (active); in assay [10], 61.1%; in assay [11], 70.8%; in assay [12] it was 30.4%. For the same molecule, the growth is 43.2% in [13]; 58.6% in [14]; 48.8% in [15]; 76.9% in assay [16]; 47.8% in [17]; 66% in assay [18]. Besides, the growth is 18.6% in assay [19] and 35.8% in [20].

For the molecule `Cc1cc(C)n(Cc2cc(C(C)(C)C)cc(C(C)(C)C)c2)c(=O)c1C#N`, the growth in assay [1] is 101%; in [2], 93.3%; in assay [3], 92.5%; in assay [4], 96.3%; in assay [5], 93.9%; in [6] it was 86%. In addition, the growth in assay [7] was 83.9%; in assay [8] it was 98%; in assay [9] it was 93.5%; in assay [10], 110%; in [11], 103%; in assay [12], 88.1%. In addition, the growth in assay [13] is 82.4%; in assay [14], 82.5%; in assay [15] it was 101%; in [16], 94.8%; in [17], 85.9%; in [18] it was 90.8%. Also, the growth in [19] was 102%; in assay [20] it was 89.8%.

`C[Si](C)(C)Cc1ccccc1`: the growth is 102% in assay [1]; 114% in [2]; 119% in assay [3]; 99.9% in assay [4]; 120% in [5]; 110% in [6]. Further, the growth in assay [7] is 139%; in assay [8], 120%; in [9], 98%; in assay [10], 139%; in assay [11], 125%; in [12], 126%. Also, the growth is 115% in assay [13]; 115% in assay [14]; 132% in [15]; 122% in assay [16]; 103% in assay [17]; 107% in assay [18]. For the same molecule, the growth in assay [19] was 112%; in assay [20], 104%.

Turning to `Cc1ccc(Cc2cnc(NC(=O)/C=C/c3cccc(C)c3)s2)cc1`, the growth in assay [1] is 13.3%; in [2] it was 36.8%; in assay [3] it was 46.1%; in assay [4], 18.5%; in assay [5] it was 1.93% (active); in [6], 70.4%. The growth is 18.6% in [7]; 16.1% in assay [8]; 17.8% in assay [9]; -4.26% (active) in assay [10]; 16.2% in assay [11]; 13.7% in [12]. Further, the growth in assay [13] is 31.4%; in assay [14], 3.61% (active); in assay [15], -0.16% (active); in assay [16], 44.7%; in assay [17], -13.6% (active); in assay [18], -30.1% (active). Also, the growth was 67.7% in [19] and -12.4% (active) in [20].

Turning to `COc1cnc2c(c1)C(=O)c1c-2n(CCCNC(C)C)c(=O)c2cc([N+](=O)[O-])ccc12`, the growth in assay [1] was -67.8% (active); in assay [2], -58.8% (active); in assay [3], -31.6% (active); in assay [4], -53.2% (active); in assay [5] it was -74.1% (active); in assay [6], -80.1% (active). In addition, the growth in assay [7] is -56.6% (active); in assay [8] it was -65.5% (active); in assay [9], -88.2% (active); in assay [10], -74.3% (active); in assay [11], -58.4% (active); in assay [12] it was -14.4% (active). Besides, the growth in assay [13] is -58.2% (active); in assay [14], -60.5% (active); in assay [15] it was -80.7% (active); in assay [16] it was -61.2% (active); in assay [17] it was -76.2% (active); in [18], -63% (active). Moreover, the growth is -67% (active) in [19] and -76.8% (active) in assay [20].

In the case of `N=C(N)N=Nc1ccc(O)cc1`, the growth in assay [1] is 68% [100 µM]; in assay [2], 73.5% [100 µM]; in [3], 80.2% [100 µM]; in assay [4], 76.9% [100 µM]; in assay [5], 84.1% [100 µM]; in assay [6] it was 84% [100 µM]. Besides, the growth was 37.7% [100 µM] in assay [7]; 93.3% [100 µM] in assay [8]; 28.9% [100 µM] in assay [9]; 57.2% [100 µM] in [10]; 80.4% [100 µM] in assay [11]; 17% [100 µM] in assay [12]. The growth in assay [13] was 85.2% [100 µM]; in [14], 103% [100 µM]; in assay [15] it was 20.8% [100 µM]; in assay [16], 77.5% [100 µM]; in [17] it was 8.54% [100 µM] (active); in [18] it was 15.2% [100 µM]. In addition, the figures for the growth in assay [19] and in [20] were 95.6% [100 µM] and 81.6% [100 µM], respectively.

For the molecule `NC1=C(C/C(N)=N\O)C(c2ccccc2Cl)c2c(ccc3ccccc23)O1` (stereo not given), the growth in assay [1] is 86.9%; in assay [2], 89.4%; in assay [3], 96.4%; in [4] it was 78.2%; in [5], 87.8%; in assay [6] it was 75.7%. Also, the growth in assay [7] was 55.4%; in assay [8], 87.3%; in assay [9], 93.4%; in assay [10] it was 118%; in assay [11], 106%; in assay [12], 22.8%. Further, the growth in [13] was 58.5%; in assay [14], 86.9%; in assay [15], 86.4%; in assay [16] it was 82.2%; in [17], 66.7%; in [18], 83.6%. Besides, the growth in assay [19] is 96.1%; in assay [20] it was 59.8%.
